# Measurements from PubChem BioAssay AID1508600 (Functional Genomics Laboratory (NCATS/FGL), 2020).
# The whole screen tested about 53,000 sequences, of which about 3,700 (7%) were called active. The full list was thinned out, with actives kept by preference. A number with no mark means an inactive call.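 How the source made its calls: active means gene knockdowns whose robust z-score for IL-1 alpha signal is at least 2 or at most -2, so actives lie on both sides; inactive means the rest.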
# Test: Components of the Cytosolic LPS Sensing Pathway: Gene Identification via Genome-wide siRNA Screen;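 further: robust z of the log signal after scaling to non-targeting control siRNA wells of the plate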
# Conditions: RAW264.7 macrophages, IL-1a HTRF, actives lie on both sides, screened at 100 nM (by protocol), cells primed 5 h with Pam3CSK4 first
# Method in brief: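 Three distinct siRNAs per gene were tested singly at 100 nM in RAW264.7 macrophages. Following Pam3CSK4 priming and 24 hour LipidA transfection, IL-1a secretion was read by HTRF.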
row,Sequence,z-score
1,GGCGCAGUAUCACAGUCUUTT against Tle1,1.02
2,GGAUGAAUGCAGCUUCCAUTT against Myh14,2.35 (active)
3,CGUGCUAAACCAAGACUUATT against Lyplal1,1.25
4,GUACACCACAAUCCUCACCTT against Olfr677,-0.0852
5,GGUUUCGUAUAAAUUCUCUTT against Ank,1.53
6,GCCUCAACAUGAUCCCGAGTT against Ccdc172,-3.34 (active)
7,GGUCAAGGAAUUAGUGAUUTT against Tctex1d1,0.398
8,GGUAGCUAUUAAAGAAUCCTT against AW209491,1.12
9,GGCAGAUGAUGGUCCAUGCTT against Tfpi,-1.63
10,GCUAACAACGUGUGCUUCUTT against Fam20a,-0.174
11,CCCACAGAACCACACAUUCTT against H2-DMa,3.11 (active)
12,GGAAGAAAUAGAGUUUUACTT against Ephx2,3.42 (active)
13,CGAAUGUGGCUAUGACCUGTT against Kif6,0.555
14,GCCGAACUUCGGAAUUCUGTT against Nf1,2.08 (active)
15,CCUAAAAGACUUUGGAGACTT against Arg2,-1.09
16,GCAGGACUUACAUGAGAAUTT against Fam13c,0.534
17,GCUGAGAGGUAAAGACACATT against Cntd1,0.116
18,CCUACAAGCAGAGUACAAUTT against Myo10,1.06
19,GGCCUACCACCUUCAGAAGTT against Rpl37,2.01 (active)
20,CCUAUUGUGAGCUUAAUGCTT against Nrxn2,-0.74
21,GGAACGCAAGAACAGAAUGTT against Rps24,0.585
22,GGAAUACAUAGCACACGGUTT against Apba2,1.06
23,GGCUUAGGUGUCCGAGAAATT against Wfdc2,-1.01

row,Sequence,z-score
1,GGACUAAUUGGCCUCUGCUTT against Rpl22l1,0.638
2,GGUGAAAUGAGAAUACUUGTT against Erap1,1.07
3,GGGUCUACGAAGAAUAGGGTT against Cxcl14,0.744
4,GGGUUUAGAGACCCUGAGATT against Klc2,-2.09 (active)
5,GGACCACUCUGAAUAAGACTT against Ttc12,-1.3
6,GGUUACCUAUUGGAUGACATT against Muc19,-1.43
7,GGCUAUGUAGAUCUUGUCATT against Cyb5r1,-1.09
8,GGAUCAGAACUUAUCUGUGTT against Utp23,0.383
9,GCAGGUUAUGGUCAUAUUUTT against Zfp646,0.583
10,GCAUUACACUGUUAAUGUUTT against Gopc,-0.138
11,CGAUACUGUGCAAAGAAUCTT against Nepro,0.231
12,GGAGGAGACUCAGCAGAUUTT against Gzmn,2.29 (active)
13,UCCCUAACGGCCCUUUUUATT against H4c14,-0.729
14,CCAGGUGUACCUUACGUUGTT against Eif4ebp2,1.05
15,GGCCAUUGAGUGCUCCUACTT against Dhcr7,-0.113
16,GGUACUUUAUAGGAACAGUTT against Zbtb41,-0.973
17,CGGAAGAAUAAAAACCGGCTT against Meaf6,0.601
18,GGCGAAAAGCCGUUCCAUUTT against E430018J23Rik,0.664
19,GGUCGAUUGAUAUACAAAATT against Gdf6,0.834
20,GGACUGAAUCUUUAAAGGUTT against Nkx1-2,0.199
21,GCAAUGCUCUAAUCCACUCTT against Npas4,0.654
22,GCAGGCCAGAGUAGUCAUGTT against Them6,0.579
23,UACCCAUUGUCAAGUUGGATT against Grm4,-0.634

row,Sequence,z-score
1,CCUAGACUUGAACAAACACTT against Lsm12,-2.11 (active)
2,GGAGAAAAGUACCAAGAUGTT against Ifi27l2b,-1.15
3,GCAUUUGUACAUUGUGACUTT against Ces5a,-2.28 (active)
4,GGAGCAGAUACCCUAGCCUTT against Mtx1,0.698
5,GGCGAGUCUACGUGACACUTT against Arrb1,0.701
6,GGCUACUGUUGCUGCAUUUTT against Lin7c,-2.49 (active)
7,GGUAAAAUUCCAGAGUUGUTT against Serpinb9,-0.412
8,CGACGAAGUGGUCGGAAUUTT against Cryzl1,2.1 (active)
9,GGAGUAGAUGACAACACUATT against Defb19,-0.401
10,GGAGACCUUACCACUUGAATT against Ephx1,-1.2
11,GGGAAAUUUAAAAACCUGGTT against Hoxa2,-0.139
12,GGACCAUCUCUUUGAUUGGTT against Olfr424,-1.12
13,GGGAGUUGUAGUAUUAGUATT against Zfp94,-1.19
14,CGAUUUGCAGCCCUCAUGATT against Inka1,-2.27 (active)
15,GGCUAGCAUUAGCCACAGATT against Enpp3,-2.33 (active)
16,GGGACAAUUCUGGAUUAAATT against 9330155M09Rik,-0.639
17,GGGCAGUUUUACAAAUGUUTT against Fbxw8,0.985
18,GGCUAGAAAGGGUCUCAAATT against Cyp3a25,-1.48
19,CCAUUUGACAAGACUGCCATT against Ppp6r1,0.921
20,GGCAGAUAUUUAGAUGAUGTT against Pdyn,-0.932
21,GCCACUACAUAAAAUAGUCTT against Ube2z,0.0966
22,CCACUCUAAUGAUGUUUUUTT against Slc46a3,0.411
